Bioassay records: PubChem, National Center for Advancing Translational Sciences (NCATS)
Compounds with a hit are over-represented: about 4.8% of the library has one in this group of screens.
IL-1B inflam inh: inhibitors of inflammasome signaling (IL-1 beta secretion) | THP-1 LPS/ATP IL-1B secretion, AlphaLISA, 16 h; stronger effect = lower value | activity change, % at 57.5 µM | 360,000 tested, 4.7% active; in the data active means activity change below about -50%; inconclusive means mostly about -30% to -49%; further: on the % scale 0 is the no-effect control and ±100 the full control effect
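Secreted IL-1B measured by AlphaLISA bead assay after 16 h compound exposure of THP-1 cells; compounds (final up to 57.5 uM) added 1 h before LPS (250 ng/mL) and ATP (1.25 mM) stimulation; lower signal means less secretion.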
ATXN viability: reduces viability in counter-screen for ATXN expression inhibitors; Potency, µM (highest dose often 56.7 µM), most hits filed as cytotoxic; S2 cells (HEK-293 line with an ATXN2-luciferase reporter) viability, CellTiter-Fluor protease fluorescence, 24 h; 400,000 tested, 0.49% active; further: potency means the concentration at half of the fitted maximal effect; nearly all actives have a fitted effect of over 40% in size
USP2a inh: inhibitors of human ubiquitin-specific protease USP2a; AID 463254; Potency, µM (series often up to 38.3 µM), without a hit: at the highest dose activity change, negative = inhibition, most hits filed as inhibitors; USP2 core, Ub-CHOP2 coupled fluorogenic reporter, 485/531; 330,000 tested, 0.01% active;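 further: potency means the concentration at half of the fitted maximal effect; plate controls were DMSO wells for no effect and full inhibition by NEM control for full effect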
Target sequence (O75604 whole entry, looked up): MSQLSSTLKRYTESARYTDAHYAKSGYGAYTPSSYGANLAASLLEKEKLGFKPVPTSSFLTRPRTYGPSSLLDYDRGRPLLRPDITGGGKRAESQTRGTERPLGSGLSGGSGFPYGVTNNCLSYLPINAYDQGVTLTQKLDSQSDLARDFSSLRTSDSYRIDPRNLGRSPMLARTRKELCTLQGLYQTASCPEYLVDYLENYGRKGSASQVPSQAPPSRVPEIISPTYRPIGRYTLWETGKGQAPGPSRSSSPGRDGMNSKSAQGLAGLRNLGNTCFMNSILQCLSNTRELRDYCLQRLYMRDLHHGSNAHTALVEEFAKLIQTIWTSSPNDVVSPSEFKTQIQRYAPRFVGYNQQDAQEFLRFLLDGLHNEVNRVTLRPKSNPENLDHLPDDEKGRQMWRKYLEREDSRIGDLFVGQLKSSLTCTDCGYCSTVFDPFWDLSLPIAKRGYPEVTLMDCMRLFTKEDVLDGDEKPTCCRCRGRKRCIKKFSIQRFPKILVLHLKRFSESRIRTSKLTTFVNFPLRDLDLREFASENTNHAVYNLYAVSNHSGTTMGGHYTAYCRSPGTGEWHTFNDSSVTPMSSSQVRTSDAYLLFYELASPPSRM
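Deubiquitinase activity read as fluorescence (485/531 nm) after Ub-CHOP2 cleavage activates the enterokinase reporter on its substrate; USP2 core 10nM, Ub-CHOP2 and substrate 25nM each, 30min compound preincubation then 60min RT; data normalized to NEM, curves fitted.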
USP1 inh: blocks the human USP1/UAF1 deubiquitinase complex | AID 743255 | recombinant USP1/UAF1, Ub-Rhodamine cleavage fluorescence | 390,000 tested, 0.23% active | Potency, µM (series often up to 57.1 µM), for the others: at the top dose activity change, negative = inhibition, hits mostly inhibitors | O94782; further: potency means the concentration at half of the fitted maximal effect; on the % scale 0 is the no-effect control and ±100 the full control effect; nearly all actives have a fitted effect of over 60% in size
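In this screen, compounds sit with the deubiquitinase complex (1nM) for 15 min at room temperature before Ub-Rho is added at 150nM final. Fluorescence rise is then followed for 6 reads every 60 seconds.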
ATXN2 expr inh: ATXN2 expression inhibition; HEK-293 ATXN2-luciferase reporter, luminescence, 24 h; Potency, µM (titrated, usually from 57 µM), for inactives: at the top dose activity change, negative = inhibition, most hits filed as inhibitors; 360,000 tested, 0.72% active; further: potency means the concentration at half of the fitted maximal effect; on the % scale 0 is the no-effect control and ±100 the full control effect; nearly all actives have a fitted effect of over 55% in size
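ATXN2-luciferase reporter cells (luciferase flanked by upstream and downstream ATXN2 gene portions) were treated 24 h at 37 °C with compounds at up to 57 uM. SteadyGlo luminescence gave expression; GF-AFC fluorescence gave viability.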
* marks the source's active call; other numbers are inactive results; i = inactive; ? = inconclusive; nt = no result given; [ ] = dose if it differs, or a comment. Unless noted, the call rests on the fitted dose curve; in most records, active means well fitted curve in the direction sought with a large enough effect; inconclusive means small, poorly fitted or top-dose-only effect, or another doubt; inactive means no such curve, though single readings can be large; an effect the other way counts as inactive or inconclusive.

SMILES	IL-1B inflam inh	ATXN viability	USP2a inh	USP1 inh	ATXN2 expr inh
CSc1nc2nccc(/C=C\c3ccccc3)n2n1	-105*	i	-1%	-9%	-23%
CC(C)OP(=O)(CP(=O)(OC(C)C)OC(C)C)OC(C)C	nt	i	nt	nt	3%
C/C=C/COC(=O)C1=C(C)NC(=O)NC1c1ccc2c(c1)OCO2 (stereo not given)	-24	i	2%	-18%	-25%
CC(C)(C)c1cc(Cl)ccc1OCCn1ccnc1	-53*	i	-4%	0%	-16%
O=C(Nc1ccncc1)c1ccc2ccccc2c1	-61*	nt	4%	-5%	14%
COc1cc2ccc(C(C)=NNC(N)=S)cc2cc1OC	-25	?	nt	?	nt
O=C(NNC1=Nc2ccccc2SC1)c1ccc(Cl)cc1	57	?	1%	?	14µM*
O=c1oc(Cl)c(Cl)c2ccccc12	-70*	i	2%	-19%	6%
CCOC(=O)CNC(=O)Cn1c(C)cc2ccccc2c1=O	-65*	i	2%	-11%	-1%
C=CCNc1c(O)cc2c(O)c1C[C@@H](C)C[C@H](OC)[C@@H](O)[C@@H](C)C=C(C)[C@H](OC(N)=O)[C@@H](OC)C=CC=C(C)C(=O)N2	nt	nt	nt	nt	0.77µM*
OCC(O)[C@@H](O[C@H]1O[C@H](CO)[C@@H](O)[C@H](O)[C@H]1O)[C@H](O)[C@@H](O)CO (stereo not given in full)	29	i	1%	-7%	-5%
O=C(CCCCl)Nc1c2c(nn1-c1ccccc1)CSC2	-2	i	1%	-21%	5%
CC1(C(=O)NS(=O)(=O)C2CC2)CCCN(C(=O)c2cccs2)C1 (stereo not given)	37	i	nt	nt	6%
CC(C)(C)CC(C)(C)NC(=O)CSCC(=O)Nc1ccc2ccccc2c1	-94*	i	-9%	?	2%
CCCCOC(=O)Nc1ccc(N2CCCCC2)cc1	-57*	i	-2%	-2%	89%
Cc1cc(Nc2cccc(F)c2)nc(-c2ccccc2O)n1	-61*	i	0%	-9%	-19%
Cc1ccc(NC(=O)CCN2CCN(C/C=C/c3ccccc3)CC2)cc1	?	i	3%	7%	-8%
c1ccc2nc3c(nc2c1)c1ccccc1n3CCN1CCOCC1	-63*	i	-2%	-13%	-28%
CS(=O)(=O)c1ccc(C(=O)OCC(=O)NC23CC4CC(CC(C4)C2)C3)cc1[N+](=O)[O-]	-107*	?	5%	-25%	?
Nc1ccc(C(=O)N2CCCC2)cc1CS(=O)(=O)c1ccc(Cl)cc1	16	i	2%	-19%	2%
CCCS(=O)(=O)NCc1c(C)ncc2c1CCN(C(=O)c1cccc(C(F)(F)F)c1)C2	nt	i	nt	nt	nt
C(=C\c1ccccc1)/CN1CCN(C(c2ccccc2)c2nnnn2C2CCCCC2)CC1 (stereo not given)	-29	i	nt	nt	10%
O=C(Cn1c(NCCCO)nc2ccccc21)c1ccc(F)cc1	-13	i	1%	-13%	-12%
O=C(O)C1CC=CCC1C(=O)N1CCN(c2nc(-c3ccccc3)c3ccccc3n2)CC1 (stereo not given)	-63*	i	1%	-6%	-5%
CC(=O)Nc1cc(C(C)C)c(O)c(C(C)C)c1	-2	i	-1%	1%	-12%
SMILES	IL-1B inflam inh	ATXN viability	USP2a inh	USP1 inh	ATXN2 expr inh
Cc1c(/C=N/Nc2nc3ccccc3[nH]2)c2ccccc2n1C	-99*	?	1%	-21%	-25%
CCc1ccc(CN2CCC(n3nccc3NC(=O)c3ccccc3Cl)CC2)cc1	-50*	i	-2%	-11%	-19%
COc1ccccc1-c1ccc2c(c1)C(C)(Cc1ccc(OC(F)(F)F)cc1)C(=O)N2 (stereo not given)	-52*	?	nt	nt	?
COCc1c(C(=O)N2CCN(C3CCCC3)CC2)cnn1-c1nccc(-c2cc(C)sc2C)n1	nt	i	nt	nt	nt
COc1cc(CN2C[C@@H](CO)O[C@@H](n3cnc4c(N5CCN(C)CC5)ncnc43)C2)cc(OC)c1OC	14	i	nt	nt	10%
CC(=O)c1ccc(N2CCN(S(=O)(=O)c3ccc4[nH]c5c(c4c3)CCCC5)CC2)cc1	nt	i	nt	-13%	-2%
O=C(/C=C/c1cccnc1)c1cccc(O)c1	-3	nt	?	-19%	?
COCCN1C[C@@H](CO)O[C@@H](n2cnc3c(N4CCN(c5ccccc5)CC4)ncnc32)C1	34	i	nt	nt	3%
CCC1(C2CCN(C(=O)c3cc4ccccc4o3)CC2)NC(=O)N(CCc2scnc2C)C1=O (stereo not given)	nt	i	nt	nt	nt
Cc1ccsc1/C=C(\C(=O)c1ccc(OC(C)C)cc1)c1nc2ccccc2o1	-67*	i	1%	-17%	?
O=S(=O)(Nc1nc(SCc2ccc(Cl)cc2)n[nH]1)c1ccc(F)cc1	-59*	i	-1%	-2%	7%
COc1ccc(S(=O)(=O)Nc2cc(C(C)C)c(O)cc2C)cc1	-8	i	2%	-6%	-8%
Cc1ccc(C2=NOC(=O)/C2=C\c2ccccc2)cc1	-12	i	nt	-22%	nt
C[N+](C)(C)CC(O)CC(=O)[O-] (stereo not given)	nt	i	nt	nt	14%
Cc1ccccc1Cn1ccc(NC(=O)c2cnn3c2NC(c2ccccc2)CC3C(F)(F)F)n1 (stereo not given)	-66*	i	3%	-18%	-1%
CN(C(=O)COC(=O)/C=C/c1ccc2ccccc2n1)c1c(N)n(Cc2ccccc2)c(=O)[nH]c1=O	-56*	i	5%	-7%	-13%
CCCN(CC1CC1)c1cc2c(c3c1ccn3C)C1CCC2O1 (stereo not given)	-4	i	nt	nt	-7%
CC(C)(C)c1cc(C(F)(F)F)n2ncc(-c3ccccc3)c2n1	35	i	2%	-7%	29%
CCCN1C(=O)c2ccccc2CC1(C)C(=O)NC1CCCCC1 (stereo not given)	nt	nt	nt	-12%	nt
